Targets with a hit are over-represented here; the source holds about 7,900 in all. About 0.6% of all pairs of compound and target were hits.
Compound: c1cn2cc(-c3ccc4cn[nH]c4c3)nc(Nc3ccc(N4CCOCC4)cc3)c2n1 [entospletinib]
Assay: log2 fold change, soluble protein after heating vs DMSO (PISA); higher = thermal stabilisation; K562 cells, 10 uM, 30 min; active = over 0.2 and 3.5 SD of the protein, either way, in both replicates (recomputed)
In short: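 Thermal stability values are relative to control samples and come from duplicates. They are expressed as log2 fold changes. For measurement, K562 cells (2×10^6 cells/mL) received 10 μM compound for 30 min, and aliquots were heated for 3 min over 48°C-58°C, pooled, and extracted at 4°C in PBS with 0.5% NP-40. Soluble protein, the supernatant after 21,000xg for 90 min, was quantified by TMTpro 16plex LC-MS/MS with equalised channel sums.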

UniProt Q9UJ14, sequence (Q9UJ14 whole entry, looked up): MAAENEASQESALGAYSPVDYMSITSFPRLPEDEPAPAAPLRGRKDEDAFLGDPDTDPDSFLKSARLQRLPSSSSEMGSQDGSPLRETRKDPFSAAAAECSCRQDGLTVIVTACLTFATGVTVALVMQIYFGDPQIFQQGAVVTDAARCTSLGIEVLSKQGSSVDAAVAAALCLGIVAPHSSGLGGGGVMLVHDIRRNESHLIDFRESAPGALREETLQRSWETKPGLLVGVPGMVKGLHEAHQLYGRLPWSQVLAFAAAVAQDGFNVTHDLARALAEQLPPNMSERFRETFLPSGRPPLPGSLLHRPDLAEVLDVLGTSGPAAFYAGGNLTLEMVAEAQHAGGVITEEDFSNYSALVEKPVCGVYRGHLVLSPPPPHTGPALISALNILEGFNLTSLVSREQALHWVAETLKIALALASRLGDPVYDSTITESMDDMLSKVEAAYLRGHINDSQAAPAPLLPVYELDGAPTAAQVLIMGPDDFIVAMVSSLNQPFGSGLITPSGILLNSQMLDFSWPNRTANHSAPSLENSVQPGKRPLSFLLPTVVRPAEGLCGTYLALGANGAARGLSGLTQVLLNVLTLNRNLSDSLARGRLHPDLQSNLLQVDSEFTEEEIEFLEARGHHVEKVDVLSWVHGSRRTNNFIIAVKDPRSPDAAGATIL
UniProt Q8IWJ2, sequence (Q8IWJ2 whole entry, looked up): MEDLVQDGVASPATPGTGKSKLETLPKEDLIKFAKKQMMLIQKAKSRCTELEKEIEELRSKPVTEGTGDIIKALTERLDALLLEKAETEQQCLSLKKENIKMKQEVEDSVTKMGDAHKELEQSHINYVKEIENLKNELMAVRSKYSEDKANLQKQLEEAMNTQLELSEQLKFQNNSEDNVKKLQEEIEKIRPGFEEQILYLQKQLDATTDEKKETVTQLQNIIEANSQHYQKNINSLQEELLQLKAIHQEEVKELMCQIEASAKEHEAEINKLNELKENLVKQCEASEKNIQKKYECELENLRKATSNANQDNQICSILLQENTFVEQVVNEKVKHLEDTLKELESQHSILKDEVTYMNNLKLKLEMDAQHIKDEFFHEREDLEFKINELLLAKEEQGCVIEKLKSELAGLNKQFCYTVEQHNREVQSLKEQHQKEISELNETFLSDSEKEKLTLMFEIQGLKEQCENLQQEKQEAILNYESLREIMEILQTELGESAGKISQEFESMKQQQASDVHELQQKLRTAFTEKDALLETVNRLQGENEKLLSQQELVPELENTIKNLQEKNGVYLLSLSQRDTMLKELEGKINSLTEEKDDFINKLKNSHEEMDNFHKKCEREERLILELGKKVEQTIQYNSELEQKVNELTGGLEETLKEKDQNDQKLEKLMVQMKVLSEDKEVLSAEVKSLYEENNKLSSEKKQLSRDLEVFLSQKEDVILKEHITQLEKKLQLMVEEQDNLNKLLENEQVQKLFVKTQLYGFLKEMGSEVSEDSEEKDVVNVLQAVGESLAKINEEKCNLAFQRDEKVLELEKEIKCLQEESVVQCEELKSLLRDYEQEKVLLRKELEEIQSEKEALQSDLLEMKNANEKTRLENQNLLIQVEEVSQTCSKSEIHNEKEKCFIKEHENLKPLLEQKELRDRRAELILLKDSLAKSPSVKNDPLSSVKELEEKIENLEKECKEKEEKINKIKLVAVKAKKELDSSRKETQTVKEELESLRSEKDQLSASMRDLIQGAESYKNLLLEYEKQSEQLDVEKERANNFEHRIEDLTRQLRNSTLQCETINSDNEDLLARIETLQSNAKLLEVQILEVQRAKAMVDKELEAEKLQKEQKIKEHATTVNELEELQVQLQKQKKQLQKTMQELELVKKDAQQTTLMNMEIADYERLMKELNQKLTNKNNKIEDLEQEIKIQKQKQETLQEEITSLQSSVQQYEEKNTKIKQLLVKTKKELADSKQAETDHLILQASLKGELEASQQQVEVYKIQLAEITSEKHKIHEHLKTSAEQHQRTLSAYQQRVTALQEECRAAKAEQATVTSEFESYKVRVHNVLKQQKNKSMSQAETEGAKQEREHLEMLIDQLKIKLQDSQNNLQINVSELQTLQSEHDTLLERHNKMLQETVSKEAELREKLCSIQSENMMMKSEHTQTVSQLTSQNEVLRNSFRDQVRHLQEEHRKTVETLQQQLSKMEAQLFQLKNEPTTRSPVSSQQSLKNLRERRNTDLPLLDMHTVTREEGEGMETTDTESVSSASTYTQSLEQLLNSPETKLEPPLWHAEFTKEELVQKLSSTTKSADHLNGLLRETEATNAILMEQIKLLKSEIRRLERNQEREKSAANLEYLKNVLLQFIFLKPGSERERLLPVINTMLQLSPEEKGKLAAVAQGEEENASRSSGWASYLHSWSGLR
UniProt P63218, sequence (P63218 whole entry, looked up): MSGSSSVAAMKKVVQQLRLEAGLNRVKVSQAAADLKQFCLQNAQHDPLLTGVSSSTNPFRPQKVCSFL
UniProt P08754, sequence (P08754 whole entry, looked up): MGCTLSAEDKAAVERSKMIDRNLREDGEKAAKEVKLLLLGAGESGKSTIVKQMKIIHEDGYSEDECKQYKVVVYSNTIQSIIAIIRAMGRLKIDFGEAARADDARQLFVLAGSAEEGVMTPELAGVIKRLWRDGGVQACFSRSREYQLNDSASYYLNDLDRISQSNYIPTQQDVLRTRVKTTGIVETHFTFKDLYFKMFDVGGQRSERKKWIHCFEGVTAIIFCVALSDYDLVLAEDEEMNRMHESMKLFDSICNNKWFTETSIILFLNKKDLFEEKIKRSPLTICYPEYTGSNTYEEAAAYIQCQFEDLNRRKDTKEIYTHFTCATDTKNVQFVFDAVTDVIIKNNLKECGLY
UniProt Q92917, sequence (Q92917 whole entry, looked up): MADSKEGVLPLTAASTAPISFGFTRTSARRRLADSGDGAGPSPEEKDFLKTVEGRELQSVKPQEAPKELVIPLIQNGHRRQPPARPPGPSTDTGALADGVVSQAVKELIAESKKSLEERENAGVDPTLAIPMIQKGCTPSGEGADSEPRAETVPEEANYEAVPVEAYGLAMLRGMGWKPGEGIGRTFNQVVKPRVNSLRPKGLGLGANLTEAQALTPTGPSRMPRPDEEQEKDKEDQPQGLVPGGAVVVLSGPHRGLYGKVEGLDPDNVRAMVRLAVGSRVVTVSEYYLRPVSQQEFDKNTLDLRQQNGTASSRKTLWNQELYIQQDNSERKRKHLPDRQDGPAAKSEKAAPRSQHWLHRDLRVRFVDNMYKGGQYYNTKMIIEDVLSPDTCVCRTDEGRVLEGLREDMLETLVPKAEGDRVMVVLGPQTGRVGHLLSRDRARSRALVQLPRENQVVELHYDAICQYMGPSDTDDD
UniProt O43824, sequence (O43824 whole entry, looked up): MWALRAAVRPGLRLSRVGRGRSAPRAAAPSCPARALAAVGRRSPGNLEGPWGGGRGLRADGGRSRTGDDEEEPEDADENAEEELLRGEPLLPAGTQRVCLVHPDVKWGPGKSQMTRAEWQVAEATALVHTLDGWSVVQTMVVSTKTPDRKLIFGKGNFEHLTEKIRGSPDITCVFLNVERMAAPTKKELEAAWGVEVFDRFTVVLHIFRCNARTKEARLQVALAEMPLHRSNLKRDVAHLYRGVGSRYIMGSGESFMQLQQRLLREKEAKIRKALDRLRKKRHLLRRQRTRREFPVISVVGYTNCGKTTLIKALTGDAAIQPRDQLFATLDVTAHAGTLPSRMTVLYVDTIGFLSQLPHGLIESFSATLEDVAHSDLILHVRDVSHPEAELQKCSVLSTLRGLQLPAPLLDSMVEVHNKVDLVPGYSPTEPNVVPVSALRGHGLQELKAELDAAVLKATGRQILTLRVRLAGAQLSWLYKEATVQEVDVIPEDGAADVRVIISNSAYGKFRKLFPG
UniProt P49841, sequence (P49841 whole entry, looked up): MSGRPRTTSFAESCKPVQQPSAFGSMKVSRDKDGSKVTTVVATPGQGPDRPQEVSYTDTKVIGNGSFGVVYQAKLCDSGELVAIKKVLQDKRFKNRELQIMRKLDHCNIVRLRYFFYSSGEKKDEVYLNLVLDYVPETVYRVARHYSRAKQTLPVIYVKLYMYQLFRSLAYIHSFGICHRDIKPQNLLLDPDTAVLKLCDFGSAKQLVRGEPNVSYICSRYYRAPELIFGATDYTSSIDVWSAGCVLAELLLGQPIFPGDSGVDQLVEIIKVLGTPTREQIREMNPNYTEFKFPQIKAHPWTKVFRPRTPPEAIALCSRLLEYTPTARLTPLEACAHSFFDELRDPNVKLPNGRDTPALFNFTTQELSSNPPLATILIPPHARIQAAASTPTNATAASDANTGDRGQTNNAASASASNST
UniProt Q04446, sequence (Q04446 whole entry, looked up): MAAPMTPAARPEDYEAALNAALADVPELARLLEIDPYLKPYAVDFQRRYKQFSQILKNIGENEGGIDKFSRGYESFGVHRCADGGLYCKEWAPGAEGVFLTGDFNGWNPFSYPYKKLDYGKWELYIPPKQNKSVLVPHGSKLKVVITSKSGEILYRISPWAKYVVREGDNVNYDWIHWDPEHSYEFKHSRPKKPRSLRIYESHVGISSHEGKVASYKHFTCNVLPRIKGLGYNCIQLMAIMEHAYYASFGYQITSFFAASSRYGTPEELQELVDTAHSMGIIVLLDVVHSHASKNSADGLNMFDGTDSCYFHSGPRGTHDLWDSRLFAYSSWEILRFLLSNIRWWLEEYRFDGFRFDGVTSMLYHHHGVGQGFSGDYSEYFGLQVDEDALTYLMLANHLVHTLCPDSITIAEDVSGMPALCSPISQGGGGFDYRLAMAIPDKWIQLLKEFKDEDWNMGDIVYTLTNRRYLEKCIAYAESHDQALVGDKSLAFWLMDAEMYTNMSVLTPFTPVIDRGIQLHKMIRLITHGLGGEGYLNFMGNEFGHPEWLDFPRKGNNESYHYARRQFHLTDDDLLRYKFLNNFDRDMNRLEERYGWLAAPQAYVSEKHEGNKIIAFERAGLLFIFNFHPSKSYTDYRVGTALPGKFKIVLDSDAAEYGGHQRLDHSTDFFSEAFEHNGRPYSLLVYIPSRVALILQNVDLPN
UniProt Q9H0R8, sequence (Q9H0R8 whole entry, looked up): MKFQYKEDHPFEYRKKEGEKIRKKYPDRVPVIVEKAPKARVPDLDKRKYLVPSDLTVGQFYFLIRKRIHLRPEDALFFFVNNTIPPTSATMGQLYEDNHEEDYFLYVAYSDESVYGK

log2 fold change, inactive:
GDI1 (UniProt P31150) 0.032, FNTB (UniProt P49356) -0.143, GSK3A (UniProt P49840) -0.028, FAM91A1 (UniProt Q658Y4) 0.009, FUCA2 (UniProt Q9BTY2) -0.016, GATD1 (UniProt Q8NB37) -0.021, FANCI (UniProt Q9NVI1) -0.013, HEXA (UniProt P06865) 0, IFI30 (UniProt P13284) -0.032, GLUD1 (UniProt P00367) 0.173, IFT80 isoform 3 (UniProt Q9P2H3) -0.019, HNRNPH2 (UniProt P55795) 0.009, HDHD2 (UniProt Q9H0R4) -0.069, HBA1 (UniProt P69905) 0.042, HEATR5B (UniProt Q9P2D3) -0.025, GBF1 (UniProt Q92538) -0.005, FMR1 (UniProt Q06787) 0.01, HDAC1 (UniProt Q13547) -0.014, GNB2 (UniProt P62879) 0.038, GCC2 (UniProt Q8IWJ2) 0.144, FANCD2 isoform 1 (UniProt Q9BXW9) 0.002, HHEX (UniProt Q03014) -0.076, GTPBP6 (UniProt O43824) -0.092, GNAI3 (UniProt P08754) 0.038, GGT7 (UniProt Q9UJ14) -0.019, GPKOW (UniProt Q92917) -0.025, GNAS (UniProt Q5JWF2) 0.052, GGA2 (UniProt Q9UJY4) -0.117, HOMER1 (UniProt Q86YM7) 0.056, HMOX2 (UniProt P30519) 0.014, GABARAPL1 isoform 2 (UniProt Q9H0R8) -0.041, FEN1 (UniProt P39748) -0.051, HNRNPUL1 (UniProt Q9BUJ2) -0.029, GSK3B isoform 2 (UniProt P49841) -0.028, HMGB3 (UniProt O15347) 0.097, GLYR1 (UniProt Q49A26) 0.041, GNL3 (UniProt Q9BVP2) -0.12, HBZ (UniProt P02008) 0.009, GNG5 (UniProt P63218) 0.062, GBE1 (UniProt Q04446) 0.039
